Results as given in the supplement of paper PMC10849652.
Of roughly 7,900 targets only a part is listed; those with a hit were picked by preference. About 0.6% of all pairs of compound and target were hits.

compound: CN(C)CC(=O)Nc1ccc2[nH]c(=O)c3ccccc3c2c1; experiment: log2 fold change, soluble protein after heating vs DMSO (PISA); higher = thermal stabilisation; K562 cells, 10 uM, 30 min; active = over 0.2 and 3.5 SD of the protein, either way, in both replicates (recomputed)
Summary of the method: (§1)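 K562 cells at 2×10^6 cells/mL were given 10 μM compound for 30 min. Aliquots then went through 3 min of heating across 48°C-58°C, were pooled, and were extracted in PBS with 0.5% NP-40 at 4°C, and the supernatant after 21,000xg for 90 min was quantified by TMTpro 16plex LC-MS/MS with channel sums equalised. Thermal stability relative to control samples, from duplicates, is given as log2 fold change.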

Chain of UniProt Q8IWA4 (Q8IWA4 whole entry, looked up): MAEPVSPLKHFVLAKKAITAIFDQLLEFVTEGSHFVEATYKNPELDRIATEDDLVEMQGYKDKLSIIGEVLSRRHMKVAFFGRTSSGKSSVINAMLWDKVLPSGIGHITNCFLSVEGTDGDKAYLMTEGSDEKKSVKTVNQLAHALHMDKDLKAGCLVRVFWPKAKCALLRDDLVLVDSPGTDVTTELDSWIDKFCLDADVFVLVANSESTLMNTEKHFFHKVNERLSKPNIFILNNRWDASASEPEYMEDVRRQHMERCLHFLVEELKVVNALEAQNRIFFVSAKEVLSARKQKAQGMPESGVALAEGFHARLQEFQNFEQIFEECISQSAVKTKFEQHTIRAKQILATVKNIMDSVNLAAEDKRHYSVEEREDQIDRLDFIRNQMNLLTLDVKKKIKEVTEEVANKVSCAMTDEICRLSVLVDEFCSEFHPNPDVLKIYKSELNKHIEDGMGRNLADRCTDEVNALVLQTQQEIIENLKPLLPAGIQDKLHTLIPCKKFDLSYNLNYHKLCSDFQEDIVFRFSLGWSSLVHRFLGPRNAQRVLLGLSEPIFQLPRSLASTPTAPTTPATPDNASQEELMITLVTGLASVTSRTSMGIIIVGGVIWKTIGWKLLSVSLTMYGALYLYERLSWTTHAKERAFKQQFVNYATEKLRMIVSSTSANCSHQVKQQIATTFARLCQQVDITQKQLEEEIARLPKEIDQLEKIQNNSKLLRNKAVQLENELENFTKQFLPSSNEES
Chain of UniProt Q9NQ29 (Q9NQ29 whole entry, looked up): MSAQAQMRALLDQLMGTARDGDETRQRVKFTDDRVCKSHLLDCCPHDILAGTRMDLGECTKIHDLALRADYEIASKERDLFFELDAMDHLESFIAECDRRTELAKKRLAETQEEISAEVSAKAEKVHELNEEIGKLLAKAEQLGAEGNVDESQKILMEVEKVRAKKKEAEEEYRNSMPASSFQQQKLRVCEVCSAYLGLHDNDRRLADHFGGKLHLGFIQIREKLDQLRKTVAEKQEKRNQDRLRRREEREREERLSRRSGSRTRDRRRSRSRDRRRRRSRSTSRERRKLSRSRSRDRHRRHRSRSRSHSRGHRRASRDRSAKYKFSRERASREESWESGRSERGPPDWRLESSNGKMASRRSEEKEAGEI
Chain of UniProt Q9UHB6 (Q9UHB6 whole entry, looked up): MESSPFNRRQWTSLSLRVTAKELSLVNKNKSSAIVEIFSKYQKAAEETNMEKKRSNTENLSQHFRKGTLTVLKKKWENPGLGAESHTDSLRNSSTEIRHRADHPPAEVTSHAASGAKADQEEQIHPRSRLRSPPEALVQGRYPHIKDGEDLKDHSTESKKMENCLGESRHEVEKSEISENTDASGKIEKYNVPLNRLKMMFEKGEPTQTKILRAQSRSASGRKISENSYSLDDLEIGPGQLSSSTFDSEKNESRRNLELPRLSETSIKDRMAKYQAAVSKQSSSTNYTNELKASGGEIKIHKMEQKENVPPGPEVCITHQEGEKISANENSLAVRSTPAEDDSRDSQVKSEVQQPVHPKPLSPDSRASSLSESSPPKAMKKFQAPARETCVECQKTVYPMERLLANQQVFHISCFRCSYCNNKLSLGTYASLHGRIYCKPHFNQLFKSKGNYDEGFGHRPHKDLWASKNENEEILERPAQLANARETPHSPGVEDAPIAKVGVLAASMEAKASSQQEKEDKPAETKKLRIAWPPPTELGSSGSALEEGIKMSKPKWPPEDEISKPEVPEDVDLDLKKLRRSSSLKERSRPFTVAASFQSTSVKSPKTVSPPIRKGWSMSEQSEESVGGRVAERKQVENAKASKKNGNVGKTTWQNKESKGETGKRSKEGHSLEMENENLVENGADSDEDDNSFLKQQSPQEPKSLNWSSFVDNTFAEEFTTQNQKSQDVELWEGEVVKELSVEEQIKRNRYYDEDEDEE
Chain of UniProt O94829 (O94829 whole entry, looked up): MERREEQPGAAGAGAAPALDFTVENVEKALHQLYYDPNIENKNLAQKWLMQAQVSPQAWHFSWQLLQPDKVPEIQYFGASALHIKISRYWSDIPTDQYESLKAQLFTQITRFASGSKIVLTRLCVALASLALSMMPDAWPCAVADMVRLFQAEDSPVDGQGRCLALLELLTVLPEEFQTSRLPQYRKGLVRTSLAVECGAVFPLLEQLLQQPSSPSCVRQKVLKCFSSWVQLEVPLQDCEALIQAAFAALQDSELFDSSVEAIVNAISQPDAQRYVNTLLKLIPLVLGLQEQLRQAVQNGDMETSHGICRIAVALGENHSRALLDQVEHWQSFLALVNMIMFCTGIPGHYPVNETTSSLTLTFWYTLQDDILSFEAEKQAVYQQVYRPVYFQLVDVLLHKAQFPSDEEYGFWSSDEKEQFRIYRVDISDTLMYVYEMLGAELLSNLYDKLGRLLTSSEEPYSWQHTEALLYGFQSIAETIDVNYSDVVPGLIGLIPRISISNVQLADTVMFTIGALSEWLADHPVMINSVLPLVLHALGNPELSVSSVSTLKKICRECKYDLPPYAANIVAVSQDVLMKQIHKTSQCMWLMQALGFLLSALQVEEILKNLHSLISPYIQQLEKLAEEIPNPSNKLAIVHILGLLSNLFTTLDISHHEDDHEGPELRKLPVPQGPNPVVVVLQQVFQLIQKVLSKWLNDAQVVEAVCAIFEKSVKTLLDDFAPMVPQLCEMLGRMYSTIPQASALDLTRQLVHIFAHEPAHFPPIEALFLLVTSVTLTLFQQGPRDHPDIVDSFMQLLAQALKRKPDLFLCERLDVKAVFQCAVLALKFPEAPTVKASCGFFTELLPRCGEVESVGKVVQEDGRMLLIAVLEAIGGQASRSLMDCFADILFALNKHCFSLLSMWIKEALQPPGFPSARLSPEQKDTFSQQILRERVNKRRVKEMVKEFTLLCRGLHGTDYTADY
Chain of UniProt P23276 (P23276 whole entry, looked up): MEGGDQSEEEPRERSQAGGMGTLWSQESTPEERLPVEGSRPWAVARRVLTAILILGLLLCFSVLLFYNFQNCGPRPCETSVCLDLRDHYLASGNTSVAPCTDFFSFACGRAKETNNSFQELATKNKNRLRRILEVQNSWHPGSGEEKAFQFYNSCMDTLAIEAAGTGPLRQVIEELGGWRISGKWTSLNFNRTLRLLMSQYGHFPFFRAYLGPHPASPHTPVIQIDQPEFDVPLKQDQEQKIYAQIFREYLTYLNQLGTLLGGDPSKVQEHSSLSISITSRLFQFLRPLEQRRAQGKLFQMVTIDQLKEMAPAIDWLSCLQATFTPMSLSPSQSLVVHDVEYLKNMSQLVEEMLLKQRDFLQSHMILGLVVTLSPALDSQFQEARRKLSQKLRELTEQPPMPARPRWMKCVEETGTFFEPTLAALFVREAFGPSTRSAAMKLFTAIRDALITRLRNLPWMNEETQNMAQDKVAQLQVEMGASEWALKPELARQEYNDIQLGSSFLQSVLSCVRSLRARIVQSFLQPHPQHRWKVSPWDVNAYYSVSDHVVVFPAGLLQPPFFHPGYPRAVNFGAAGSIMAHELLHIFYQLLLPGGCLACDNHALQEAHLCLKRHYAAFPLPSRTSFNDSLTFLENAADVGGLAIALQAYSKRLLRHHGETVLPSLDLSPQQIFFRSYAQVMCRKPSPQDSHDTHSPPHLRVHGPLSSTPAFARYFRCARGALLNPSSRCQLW
Chain of UniProt Q86UP2 (Q86UP2 whole entry, looked up): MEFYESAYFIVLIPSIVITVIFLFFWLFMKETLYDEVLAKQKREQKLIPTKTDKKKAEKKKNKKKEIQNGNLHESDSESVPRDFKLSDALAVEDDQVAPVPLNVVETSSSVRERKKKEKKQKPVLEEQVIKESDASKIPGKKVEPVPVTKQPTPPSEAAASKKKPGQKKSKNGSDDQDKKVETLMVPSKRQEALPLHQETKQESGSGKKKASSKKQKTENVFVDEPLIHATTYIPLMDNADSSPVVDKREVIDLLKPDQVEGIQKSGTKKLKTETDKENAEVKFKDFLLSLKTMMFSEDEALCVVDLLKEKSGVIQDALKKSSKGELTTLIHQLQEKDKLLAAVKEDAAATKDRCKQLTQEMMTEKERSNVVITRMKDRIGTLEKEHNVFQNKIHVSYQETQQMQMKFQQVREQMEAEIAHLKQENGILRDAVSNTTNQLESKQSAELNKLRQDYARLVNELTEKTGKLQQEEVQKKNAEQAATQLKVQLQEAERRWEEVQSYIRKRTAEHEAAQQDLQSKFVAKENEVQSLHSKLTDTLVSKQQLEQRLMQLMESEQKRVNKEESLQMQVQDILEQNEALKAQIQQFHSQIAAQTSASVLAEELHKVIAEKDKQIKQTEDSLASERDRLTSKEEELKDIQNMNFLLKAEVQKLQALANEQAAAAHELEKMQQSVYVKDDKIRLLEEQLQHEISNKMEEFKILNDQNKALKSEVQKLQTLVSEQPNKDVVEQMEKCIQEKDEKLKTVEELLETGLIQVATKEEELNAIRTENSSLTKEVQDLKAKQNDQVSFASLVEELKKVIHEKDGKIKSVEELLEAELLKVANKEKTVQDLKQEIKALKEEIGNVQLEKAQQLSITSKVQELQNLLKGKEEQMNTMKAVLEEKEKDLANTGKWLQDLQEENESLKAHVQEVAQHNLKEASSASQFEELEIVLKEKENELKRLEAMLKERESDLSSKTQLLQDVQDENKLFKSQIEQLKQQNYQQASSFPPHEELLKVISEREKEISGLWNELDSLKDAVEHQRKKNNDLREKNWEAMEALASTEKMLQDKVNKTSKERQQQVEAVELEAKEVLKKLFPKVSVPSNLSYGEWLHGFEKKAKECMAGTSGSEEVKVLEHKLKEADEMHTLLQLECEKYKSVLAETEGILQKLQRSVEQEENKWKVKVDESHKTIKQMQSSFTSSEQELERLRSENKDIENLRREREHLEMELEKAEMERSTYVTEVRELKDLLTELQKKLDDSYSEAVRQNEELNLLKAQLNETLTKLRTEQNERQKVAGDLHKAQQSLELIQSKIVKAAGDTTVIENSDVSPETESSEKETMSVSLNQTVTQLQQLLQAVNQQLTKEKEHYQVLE

log2 fold change, inactive:
IWS1 (UniProt Q96ST2) 0.046, LUC7L2 (UniProt Q9Y383) -0.001, MARK3 (UniProt P27448) 0.055, MIEF1 (UniProt L0R8F8) -0.018, KIF11 (UniProt P52732) 0.041, LPIN3 isoform 2 (UniProt Q9BQK8) -0.054, INPP5B (UniProt P32019) 0.057, LNPEP (UniProt Q9UIQ6) 0.012, KDM1A isoform 2 (UniProt O60341) 0.006, IPO13 (UniProt O94829) -0.013, MIEF1 (UniProt Q9NQG6) 0.054, KDELR2 (UniProt P33947) -0.125, KTN1 (UniProt Q86UP2) 0.006, KHDRBS1 (UniProt Q07666) -0.007, KSR1 (UniProt Q8IVT5) 0.009, LUC7L3 (UniProt O95232) -0.031, LAMP2 (UniProt P13473) 0.059, MED1 (UniProt Q15648) -0.054, MICU2 (UniProt Q8IYU8) 0.007, ILK (UniProt Q13418) -0.006, KIF13A (UniProt Q9H1H9) -0.026, KIF3A (UniProt Q9Y496) 0.032, KDM5D isoform 3 (UniProt Q9BY66) 0.223, KIAA1324L (UniProt A8MWY0) 0.091, MIER1 isoform 12 (UniProt Q8N108) -0.033, MIA2 (UniProt Q96PC5) 0.005, LIMA1 isoform 4 (UniProt Q9UHB6) -0.053, METTL18 (UniProt O95568) 0.006, KIF21A isoform 4 (UniProt Q7Z4S6) 0.013, LUC7L (UniProt Q9NQ29) -0.043, KEL (UniProt P23276) -0.007, LEO1 (UniProt Q8WVC0) 0.121, LARP4 isoform 4 (UniProt Q71RC2) 0.009, MFF (UniProt Q9GZY8) -0.031, MFN1 (UniProt Q8IWA4) -0.025, MCL1 (UniProt Q07820) 0.052, LYN (UniProt P07948) -0.024, ILVBL (UniProt A1L0T0) 0.036, KCTD2 (UniProt Q14681) -0.068

compound: CN(CCOC1=CC=C(C=C1)C[C@H]2C(=O)NC(=O)S2)C3=CC=CC=N3 (racemic) [rosiglitazone]; experiment: as above
Summary of the method: as §1

log2 fold change, inactive:
IWS1 (UniProt Q96ST2) 0.029, LUC7L2 (UniProt Q9Y383) 0.011, MARK3 (UniProt P27448) 0.049, MIEF1 (UniProt L0R8F8) -0.019, KIF11 (UniProt P52732) 0.031, LPIN3 isoform 2 (UniProt Q9BQK8) 0.135, INPP5B (UniProt P32019) 0.012, LNPEP (UniProt Q9UIQ6) 0.016, KDM1A isoform 2 (UniProt O60341) 0.099, IPO13 (UniProt O94829) 0.072, MIEF1 (UniProt Q9NQG6) 0.041, KDELR2 (UniProt P33947) 0.017, KTN1 (UniProt Q86UP2) -0.009, KHDRBS1 (UniProt Q07666) -0.028, KSR1 (UniProt Q8IVT5) 0.058, LUC7L3 (UniProt O95232) 0.004, LAMP2 (UniProt P13473) 0.007, MED1 (UniProt Q15648) 0.001, MICU2 (UniProt Q8IYU8) -0.017, ILK (UniProt Q13418) 0.051, KIF13A (UniProt Q9H1H9) 0.068, KIF3A (UniProt Q9Y496) 0.174, KDM5D isoform 3 (UniProt Q9BY66) 0.108, KIAA1324L (UniProt A8MWY0) 0.111, MIER1 isoform 12 (UniProt Q8N108) -0.027, MIA2 (UniProt Q96PC5) 0.034, LIMA1 isoform 4 (UniProt Q9UHB6) -0.01, METTL18 (UniProt O95568) 0.062, KIF21A isoform 4 (UniProt Q7Z4S6) 0.033, LUC7L (UniProt Q9NQ29) -0.003, KEL (UniProt P23276) 0.024, LEO1 (UniProt Q8WVC0) 0.006, LARP4 isoform 4 (UniProt Q71RC2) 0.018, MFF (UniProt Q9GZY8) 0.035, MFN1 (UniProt Q8IWA4) 0.32, MCL1 (UniProt Q07820) 0.019, LYN (UniProt P07948) -0.009, ILVBL (UniProt A1L0T0) -0.044, KCTD2 (UniProt Q14681) -0.024
